Laboratory results as given in PubChem BioAssay (NCATS).
Where “and” joins values, the source holds several entries; their conditions need not be identical. Identical values can stand only once. Records with an inconclusive call do not appear. Calls of active or inactive are those of the source. The call rests on the fitted dose curve; in most records, active means well fitted curve in the direction sought with a large enough effect; inconclusive means small, poorly fitted or top-dose-only effect, or another doubt; inactive means no such curve, though single readings can be large; an effect the other way counts as inactive or inconclusive.

Legend:
[1] = Cell Viability - N2a (AID 540); conditions: N2a mouse neuroblastoma cell viability; activity change, negative = cytotoxicity: at 92.2 µM (top of the series);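 further: cells exposed to compound for 40 h at 37 °C; plate controls were DMSO alone for no effect and tamoxifen control for full effect; nearly all actives have a fitted effect of over 45% in size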
Procedure, shortened: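 In this qHTS cytotoxicity screen, ATP-dependent luciferase luminescence reports viable N2a cells after a 40 hr compound exposure in complete culture medium. Potencies are AC50 values from standard Hill equation fits.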

[2] = Cell Viability - HUV-EC-C (AID 542); further: on the % scale 0 is the no-effect control and ±100 the full control effect; nearly all actives have a fitted effect of over 35% in size
Procedure, shortened: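 Concentration-dependent ATP loss in HUV-EC-C cells is the measure. Exposure lasts 40 hr at 37 °C; luminescence follows CellTiter-Glo addition, and Hill fits give AC50.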

[3] = Cell Viability - Renal Proximal Tubule (AID 545); conditions: renal proximal tubule cells viability, primary cells of rat origin; at 91.7 µM (top of the series); further: nearly all actives have a fitted effect of over 40% in size
Procedure, shortened: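 In this qHTS format, normal rat kidney-derived proximal tubule cells in complete culture medium receive compound titrations, then sit 40 hours at 37 °C before luciferase-based ATP quantitation; potency is reported as AC50 from concentration-response curves.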

[4] = Cellular Toxicity (caspase-3) Jurkat (AID 655); conditions: Jurkat caspase-3 activation, luminescence, DMSO = 0%, tamoxifen = 100%; at 92.2 µM (top of the series);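 further: cells exposed to compound for 16 h at 37 °C before reading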
Procedure, shortened: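 qHTS in human Jurkat T-cell leukemia line: 16 hr compound treatment at 37 °C, caspase-3/7 activity measured by Caspase-Glo luminescence. AC50 derived from Hill equation.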

[5] = Cellular Toxicity (caspase-3) SHSY5Y (AID 657);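 further: cells exposed to compound for 16 hours at 37 °C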
Procedure, shortened: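 Readout: caspase-cleaved peptide-aminoluciferin substrate driving luciferase light in SH-SY5Y neuroblastoma cells after 16 h treatment. Response normalized to DMSO and 10 uM staurosporine controls.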

[6] = Cellular Toxicity (caspase-3) SK-N-SH (AID 661);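 further: cells exposed to compound for 16 hours; 0% = DMSO basal and 100% = 10 µM staurosporine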
Procedure, shortened: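 Apoptosis readout in SK-N-SH neuroblastoma: Caspase-Glo 3/7 luminescence following 16 hr treatment in complete culture medium. Normalization used DMSO and 10 uM staurosporine controls.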

[7] = Cellular Toxicity (caspase-3) H-4-II-E (AID 663); conditions: Potency: caspase-3 activation;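 further: cells exposed to compound for 16 hr before readout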
Procedure, shortened: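 Caspase 3/7 activation measured by luminescent aminoluciferin substrate cleavage after 16 hr compound treatment of H-4-II-E cells in complete medium. Increase normalized between DMSO (basal) and 100 uM tamoxifen (100%); Hill-equation AC50 from concentration-response.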

[8] = Cellular Toxicity (caspase-3) N2a (AID 665);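 further: compound exposure lasted 16 h at 37 °C before readout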
Procedure, shortened: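 Concentration-response qHTS: compound-induced caspase-3/7 luminescence in N2a cells (16 h, 37 °C), relative to DMSO and 10 uM staurosporine controls; AC50 obtained using the standard Hill equation.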

[9] = Cell Viability - LYMP2-001 (AID 921);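 further: 0% = DMSO only and full inhibition = tetraoctylammonium bromide control wells; nearly all actives have a fitted effect of over 70% in size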
Procedure, shortened: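 A lymphoblastoid cell line of human origin was treated with library compounds across a concentration series for 24 hours, and viable cell number was estimated from ATP-driven luciferase light output. Hill modeling gave AC50.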

[10] = Cell Viability - LYMP1-002 - Assay at 16 hr (AID 948);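 further: 0% = DMSO alone and full effect = 92 µM tetraoctylammonium bromide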
Procedure, shortened: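 In this qHTS, lymphoblastoid LYMP1-002 cells (human) receive compounds for 16 hr at 37 C. Viability is taken from CellTiter-Glo ATP luminescence, and AC50 derives from standard Hill fits.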

[11] = Cell Viability - LYMP1-003 - Assay at 24 hr (AID 963);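 further: plate controls were DMSO only for no effect and tetraoctylammonium bromide positive control for full effect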
Procedure, shortened: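 The lymphoblastoid line was treated with titrated compounds for 24 hours, and viable cell number estimated from luciferase-based ATP luminescence.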

[12] = Cell Viability - LYMP2-003 (AID 965);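 further: cells exposed to compounds for 24 h before reading; 0% = DMSO only and full effect = 92 µM tetraoctylammonium bromide; nearly all actives have a fitted effect of over 50% in size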
Procedure, shortened: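 qHTS, human lymphoblastoid line, 2500 cells/well, complete medium. 24 h drug, 37 C. ATP-based luminescent readout; Hill-fit AC50.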

[13] = Cell Viability - LYMP2-005 (AID 967);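 further: plate controls were DMSO only for no effect and 92 µM tetraoctylammonium bromide control for full effect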
Procedure, shortened: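 Luciferase-based ATP quantitation served as the viability measure in human lymphoblastoid LYMP2-005 cells exposed to test compounds for 24 h at 37 C in complete culture medium. Potency (AC50) was obtained by fitting concentration-response curves with the Hill equation.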

[14] = Cell Viability - LYMP2-009 (AID 968);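 further: 0% = DMSO alone and the full-kill end = tetraoctylammonium bromide at 92 µM; nearly all actives have a fitted effect of over 55% in size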
[15] = Cell Viability - LYMP2-019 (AID 973);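 further: 0% = DMSO alone and full effect = 92 µM tetraoctylammonium bromide; nearly all actives have a fitted effect of over 55% in size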
Procedure, shortened: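 AC50 values come from Hill-equation modelling of qHTS concentration-response curves, where viability is measured as luciferase-based ATP luminescence in the lymphoblastoid line after 24 hr compound exposure in complete culture medium.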

[16] = Cell Viability - LYMP2-023 (AID 975);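 further: cellular ATP measured by luciferase luminescence as viability proxy; plate controls were DMSO only for no effect and 92 µM tetraoctylammonium bromide control for full effect; nearly all actives have a fitted effect of over 55% in size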
Procedure, shortened: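 In this qHTS, ATP-based luciferase luminescence (CellTiter-Glo) is quantified in human lymphoblastoid cells after 24 hr compound treatment at 37 C; tetraoctylammonium bromide serves as positive control. Concentration-response curves are Hill-fitted to give AC50.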

[17] = Cell Viability - LYMP2-025 (AID 976);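 further: plate controls were DMSO only for no effect and tetraoctylammonium bromide control for full effect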
Procedure, shortened: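 Luminescent ATP readout after 24 hr treatment of a human lymphoblastoid line (LYMP2-025, 2500 cells/well, 37 C). Reagent developed 30 min at room temperature; AC50 fitted with the Hill equation.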

[18] = Cell Viability - LYMP2-008 (AID 980); further: on the % scale 0 is the no-effect control and ±100 the full control effect; nearly all actives have a fitted effect of over 60% in size
Procedure, shortened: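 Measured: ATP-dependent luminescence, proportional to viable cell number, in human lymphoblastoid cells treated 24 hr with compound in complete culture medium. Values are AC50s from Hill-equation modelling of qHTS titrations.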

[19] = Cell Viability - LYMP2-014 (AID 983);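 further: plate controls were DMSO only for no effect and 92 µM tetraoctylammonium bromide for full effect; nearly all actives have a fitted effect of over 50% in size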
Procedure, shortened: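 Quantitative HTS in lymphoblastoid cells: 24 hr compound exposure, then CellTiter-Glo ATP luminescence. Positive control was tetraoctylammonium bromide, 6.4pM to 92 uM.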

[20] = Cell Viability - LYMP2-026 (AID 989); further: on the % scale 0 is the no-effect control and ±100 the full control effect; nearly all actives have a fitted effect of over 50% in size
Procedure, shortened: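 Acute toxicity screen in complete culture medium, with 24 hr compound exposure at 37 C. Viability read as cellular ATP via luciferase reaction, with tetraoctylammonium bromide (6.4pM to 92 uM) as positive control.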

O=C(O)CC(C(=O)O)C(CC(=O)O)C(=O)O (stereo not given)
inactive: activity change, negative = cytotoxicity [1] -8.87% | outcome [2] | activity change, negative = cytotoxicity [3] -9.72% | caspase-3 activation [4] -0.624% | outcome [5] | outcome [6] | Potency [7] | outcome [8] | Potency [9] | Potency [10] | Potency [11] | Potency [12] | Potency [13] | Potency [14] | Potency [15] | Potency [16] | Potency [17] | Potency [18] | Potency [19] | Potency [20]

Cc1ccccc1C
inactive: activity change, negative = cytotoxicity [1] -22.6% and -8.22% | outcome [2] | activity change, negative = cytotoxicity [3] -2.71% and -0.376% | caspase-3 activation [4] 3.87% and 7.19% | outcome [5] | outcome [6] | Potency [7] | outcome [8] | Potency [9] | Potency [10] | Potency [11] | Potency [12] | Potency [13] | Potency [14] | Potency [15] | Potency [16] | Potency [17] | Potency [18] | Potency [19] | Potency [20]

c1ccc2c(c1)c1cccc3ccc4cccc2c4c31
inactive: activity change, negative = cytotoxicity [1] 3.28% | outcome [2] | activity change, negative = cytotoxicity [3] -12.3% | caspase-3 activation [4] 0.0871% | outcome [5] | outcome [6] | Potency [7] | outcome [8] | Potency [9] | Potency [10] | Potency [11] | Potency [12] | Potency [13] | Potency [14] | Potency [15] | Potency [16] | Potency [17] | Potency [18] | Potency [19] | Potency [20]

Cc1ccc([N+](=O)[O-])c(C)c1
inactive: activity change, negative = cytotoxicity [1] -14.6% | outcome [2] | activity change, negative = cytotoxicity [3] -0.903% | caspase-3 activation [4] 0.882% | outcome [5] | outcome [6] | Potency [7] | outcome [8] | Potency [9] | Potency [10] | Potency [11] | Potency [12] | Potency [13] | Potency [14] | Potency [15] | Potency [16] | Potency [17] | Potency [18] | Potency [19] | Potency [20]

CN(C)C=O
inactive: activity change, negative = cytotoxicity [1] -9.63% and 3.24% | outcome [2] | activity change, negative = cytotoxicity [3] -1.87% and 6.39% | caspase-3 activation [4] 2.75% and 2.81% | outcome [5] | outcome [6] | Potency [7] | outcome [8] | Potency [9] | Potency [10] | Potency [11] | Potency [12] | Potency [13] | Potency [14] | Potency [15] | Potency [16] | Potency [17] | Potency [18] | Potency [19] | Potency [20]

C=Cc1ccccc1Cl
inactive: activity change, negative = cytotoxicity [1] 1.46% | outcome [2] | activity change, negative = cytotoxicity [3] -4.37% | caspase-3 activation [4] -1.24% | outcome [5] | outcome [6] | Potency [7] | outcome [8] | Potency [9] | Potency [10] | Potency [11] | Potency [12] | Potency [13] | Potency [14] | Potency [15] | Potency [16] | Potency [17] | Potency [18] | Potency [19] | Potency [20]

OCCNCCO
inactive: activity change, negative = cytotoxicity [1] 6.19% | outcome [2] | activity change, negative = cytotoxicity [3] -1.22% | caspase-3 activation [4] 2.36% | outcome [5] | outcome [6] | Potency [7] | outcome [8] | Potency [9] | Potency [10] | Potency [11] | Potency [12] | Potency [13] | Potency [14] | Potency [15] | Potency [16] | Potency [17] | Potency [18] | Potency [19] | Potency [20]

O=C(O)c1ccc(O)cc1O
inactive: activity change, negative = cytotoxicity [1] 7.6% and 11% | outcome [2] | activity change, negative = cytotoxicity [3] -3.65% and 5.93% | caspase-3 activation [4] -0.639% and 0.659% | outcome [5] | outcome [6] | Potency [7] | outcome [8] | Potency [9] | Potency [10] | Potency [11] | Potency [12] | Potency [13] | Potency [14] | Potency [15] | Potency [16] | Potency [17] | Potency [18] | Potency [19] | Potency [20]

O=NO
inactive: activity change, negative = cytotoxicity [1] -19.4% and -4.96% | outcome [2] | activity change, negative = cytotoxicity [3] -3.27% and -5.21% | caspase-3 activation [4] -1.69% and 0.278% | outcome [5] | outcome [6] | Potency [7] | outcome [8] | Potency [9] | Potency [10] | Potency [11] | Potency [12] | Potency [13] | Potency [14] | Potency [15] | Potency [16] | Potency [17] | Potency [18] | Potency [19] | Potency [20]

Cc1c(N=C=O)cccc1N=C=O
inactive: activity change, negative = cytotoxicity [1] -2.52% | outcome [2] | activity change, negative = cytotoxicity [3] 6.1% | caspase-3 activation [4] -0.0166% | outcome [5] | outcome [6] | Potency [7] | outcome [8] | Potency [9] | Potency [10] | Potency [11] | Potency [12] | Potency [13] | Potency [14] | Potency [15] | Potency [16] | Potency [17] | Potency [18] | Potency [19] | Potency [20]
